ATG4B inh: ATG4B protease inhibitors, primary screen, biochemical, fluorescence, uHTS; ATG4B cleavage of LC3-PLA2, NBD-HPC fluorescence, 1 h; AID 504462, 2011; Cysteine protease ATG4B (Homo sapiens), Q9Y4P1; 0.51% of 340,000 active; inhibition, % at 8.33 µM; in the data active = inhibition above about 40%
Mot1-301 SUMO: yeast Mot1-301 growth rescue at high temperature, primary screen, SUMOylation pathway inhibitor project, S. cerevisiae, ATP luminescence, 38.5C. S. cerevisiae Mot1-301 growth rescue; percent above DMSO median, 100 means doubled. 1% of 320,000 active. growth rescue, % at 18.8 µM;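 active = every valid replicate shows activation above 250% relative to neutral control wells; inactive = the rest, any valid replicate at or below 250%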;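 note: OY570 slx delta 5 strain wells were the positive control but not used for scaling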
NadD block: inhibitors of S. aureus NadD, primary screen, biochemical, colorimetric, uHTS; 0.78% of 360,000 active; Nicotinate-nucleotide adenylyltransferase NadD (Staphylococcus aureus N315); inhibition, % at 20 µM; purified NadD enzyme, colorimetric absorbance read-out; in the data active = inhibition above about 26%
Calb FLC: C. albicans growth inhibition with fluconazole, primary screen, CaCi-2 strain, Alamar Blue fluorescence; C. albicans CaCi-2 (fluconazole-resistant clinical isolate) + fluconazole, 48 h; AID 1979, 2009; growth inhibition, % (no concentration beside the values); 0.57% of 300,000 active;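 active = growth inhibition above about 58% in most replicates, limit read from the data, passing the limit was not always enough; inconclusive = exactly half the replicates above a set limit; inactive = most replicates below a set limit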;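 note: all wells also contain fluconazole at 8 µg/ml as a sub-toxic cotreatment; 0% = median of DMSO wells and 100% = median of geldanamycin control wells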
FAS TE block: FAS thioesterase domain inhibitors, primary screen, biochemical, fluorescence intensity, uHTS. Fatty acid synthase (Homo sapiens), P49327. recombinant FAS-TE, OMFH fluorogenic substrate, fluorescence endpoint. inhibition, % at 15 µM. 0.67% of 360,000 active. AID 602261, 2012;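 active = compounds whose normalised, plate-corrected inhibition of enzyme fluorescence in the single-dose primary screen is 50% or more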;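 note: 0% = DMSO with enzyme and 100% = substrate without enzyme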
* = called active by the depositor; i = inactive; ? = inconclusive; nt = not tested or not shown; ! = not confirmed by another sample. Hits are enriched below; roughly 3.1% of the tested compounds scored in any of these assays.

SMILES | ATG4B inh | Mot1-301 SUMO | NadD block | Calb FLC | FAS TE block
Cc1cc(C)cc(OCC(=O)Nc2ccc3c(c2)C(=O)c2ccccc2C3=O)c1 | 8 | -3 | 31* | 37 | 6
COc1cccc(CNC(=O)CCS(=O)(=O)c2cccc3nonc23)c1 | -5 | 286* | -3 | -8 | -14
CC1CCCCN1S(=O)(=O)c1ccc(NC(=O)c2cccc(-n3cnnn3)c2)cc1 (configuration not stated) | -15 | -17 | 1 | 91* | 16
N/C(=N\OC(=O)N1c2ccccc2Sc2ccccc21)c1ccccc1 | 24 | -19 | 7 | 94* | 24
O=C1NN(c2ccc(Cl)c(Cl)c2)C(=O)/C1=C/c1ccc(-c2ccccc2C(=O)O)o1 | 32 | 121 | 7 | 81* | 0
COc1ccc(-c2ccc(=O)n(CC(=O)Nc3nnc(C(C)C)s3)n2)cc1OC | -11 | i | 0 | 7 | -8
CC1CCc2nc3sc4c(c3c(N)c2C1)CCCC4 (configuration not stated) | 8 | -2 | -2 | ? | 4
CCN(CC)C(=O)C1=C(C)N(Cc2ccc(C(C)(C)C)cc2)C(=O)C(CC(=O)NC2CC2)C1 (configuration not stated) | nt | nt | -4 | nt | -5
Brc1cccc(CSc2nnc(-c3ccncc3)o2)c1 | -3 | 12 | -3 | 81* | 12
Cc1cc(C)n(-c2nc(SCCN(C)C)c3c4c(sc3n2)CCCC4)n1 | 23 | -19 | -4 | 79* | 0
CC(C)(C)NC(=O)C[C@H]1C[C@H](C(=O)N2CCOCC2)[C@@]2(CCC3CCCC3)c3[nH]c4ccc(Cl)cc4c3CCN2C1=O | -16 | nt | -1 | nt | 89*
C#CCN(C[C@H]1[C@H](OC(=O)NCCCCCC)[C@H](OC(=O)NCCCCCC)C[C@@H](C(=O)OC)[C@H]1C(=O)OC)S(=O)(=O)c1ccc(C)cc1 | nt | nt | 17 | nt | 12
COc1cc(OC)c2c(-c3ccccc3)cc(=O)oc2c1 | -17 | 319* | -2 | 1 | 16
C(#Cc1ccccc1)C[N+]1(CC#Cc2cccc3ccccc23)CCCC1 | 19 | -5 | 5 | 90* | 17
O=C(COc1ccccc1)NC1CCSC1=O (configuration not stated) | 3 | 0 | 3 | 2 | -7
c1ccc(N2CCN(c3nc(-c4cccs4)nc4ccccc34)CC2)cc1 | -10 | 825* | 8 | -11 | 44
O=C(COc1ccc([N+](=O)[O-])cc1Cl)NCCN1C(=O)CSC1=O | -2 | 17 | -5 | nt | 2
CC(C)=CC(=O)Nc1ccc(Cl)cc1 | 10 | 579 | 0 | -6 | 3
CC(/C=C1\SC(=S)N(CCCC(=O)Nc2ccc(C(=O)O)c(O)c2)C1=O)=C\c1ccccc1 | 41* | 0 | nt | 14 | nt
O=C(CN1CCN(c2ccc(O)cc2)CC1)Nc1ccc2c(c1)OCCCO2 | -7 | 21 | 13 | nt | -1
CC(=O)OC(C)C1C2=C(C(=O)CC1(C)O)C(=O)c1c(ccc(-c3ccc4c(c3O)C(=O)C3=C(C4=O)C(C(C)OC(C)=O)C(C)(O)CC3=O)c1O)C2=O (configuration not stated) | -4 | nt | 45* | nt | 28
CC(=O)c1cccc(N(C(=O)CNC(=O)c2ccco2)C(C(=O)NC2CCCC2)c2ccncc2)c1 (configuration not stated) | 9 | -19 | 6 | -10 | 0
c1ccc(CCNc2nc(-c3ccccn3)nc3ccccc23)cc1 | -9 | -9 | 11 | 3 | 4
Cc1ccc(N2C(=O)c3ccccc3C2=O)nc1 | -4 | 6 | 2 | 4 | -7
O=C(C1CCCO1)N(c1cccc(Cl)c1)C1C=CS(=O)(=O)C1 (configuration not stated) | -10 | 73 | -1 | -2 | -11
SMILES | ATG4B inh | Mot1-301 SUMO | NadD block | Calb FLC | FAS TE block
CCC1=Nc2cc(C(=O)NCCN3CCOCC3)ccc2Sc2ccc(C)cc21 | 3 | 2 | 0 | -3 | -4
COc1ccc(CNc2ccc(-c3ccc(OC)cc3)nn2)cc1 | -9 | 13 | -6 | 32 | -1
CCNCC(=O)N1c2ccccc2CCc2ccc(NC(=O)OCC)cc21 | 10 | 293* | -13 | 0 | -5
O=c1[nH]c(C2CCN(S(=O)(=O)c3ccccc3F)CC2)nc2c1nnn2Cc1ccc2c(c1)OCCO2 | 8 | -1 | 23 | -3 | 18
COc1ccccc1/C=C/C(=O)N1CCN(S(=O)(=O)c2cc(C)ccc2C)CC1 | 2 | -7 | -4 | nt | 28
COc1ccc(-n2c(-c3ccc(Br)cc3)c[n+]3c2SC(C)C3)cc1 (configuration not stated) | 5 | 40 | 1 | 88* | -7
Oc1c(C(c2ccccc2)N2CCN(Cc3ccccc3)CC2)sc2ncnn12 (configuration not stated) | -16 | -15 | -4 | -1 | -31
CC(C)CC1NC(=O)c2ccccc2-n2c1nc1ccc(Cl)cc1c2=O (configuration not stated) | nt | 28 | nt | nt | nt
CCCCC[C@@H](C)N1C[C@@H](COCc2ccccc2)Oc2cc(N3CC[C@@H](N(C)C)C3)ccc2S1(=O)=O | nt | nt | 7 | nt | 15
O=C(CCNC(=O)c1ccccc1)NCc1ccccc1F | -7 | 4 | -1 | nt | 4
COc1ccc(NC(=O)c2cccc3c2C(=O)c2ccc(-c4ccc(F)cc4OCc4ccccc4)cc2S3(=O)=O)cc1 | -4 | -3 | 30* | nt | 6
O=C(CN(C(=O)CCC(=O)Nc1ccccn1)c1ccccc1F)NCc1ccc2c(c1)OCO2 | -2 | 190 | 0 | 4 | 0
CCc1nnc(NC(=O)CN2CCN(c3nc(-c4ccccc4)cs3)CC2)s1 | -15 | 10 | 8 | 90* | 9
Nc1[nH]c(C(=O)c2ccccc2)c(-c2ccc(Br)cc2)c1C(=O)NCCc1c[nH]c2ccccc12 | nt | nt | 27 | nt | 33
Cc1ccc2[nH]c(C)c(/C=C/c3cc[n+](C)cc3)c2c1 | -6 | -16 | 17 | 94* | -56
COc1ccc(OC)c(NC(=O)C(=O)/C=C(\O)c2cc(OC)ccc2OC)c1 | 1 | -8 | 17 | 104* | 3
COc1ccccc1NC(=O)Cc1nnc(SCC(=O)Nc2nccs2)n1C | -18 | -9 | 3 | -1 | -1
O=C(Cn1c(=O)n(Cc2ccco2)c(=O)c2c3c(sc21)CCCCC3)c1ccccc1 | 32 | -14 | 35* | -6 | 19
CN1CCC(OC(c2ccccc2)c2ccccc2)CC1 | -3 | 321*! | 0 | nt | 0
O=C(CSc1ccc(Cl)cc1)Nc1nnc(-c2ccco2)o1 | -9 | 60 | 2 | 84* | -6
CC(CCN1C(Nc2ccccc2)=NC[C@@H]1Cc1ccccc1)c1ccccc1 (some centres not stated) | -8 | 218 | -1 | -28 | -73
CCOC(=O)c1ccc(NC(=O)c2nn(CC)cc2Br)cc1 | -9 | 349* | -3 | -16 | 8
Cc1ccc(NC(=O)N[C@@H](CC(C)C)C(=O)O)c(C)c1 | -1 | 3 | -5 | 7 | -5
Cc1nn(C(=O)c2ccccc2)c2c1C(=O)CC(C)(C)C2 | -3 | 495* | 4 | 6 | -5
O=C(N=C1SC2CS(=O)(=O)CC2N1Cc1ccccc1)C1CC1 (configuration not stated) | nt | nt | 1 | nt | -4
